The labels stand for the following.
T1: UNK ZnF1-6 (called full-length) (human, UniProt Q9C0B0 30-357)
T1 sequence: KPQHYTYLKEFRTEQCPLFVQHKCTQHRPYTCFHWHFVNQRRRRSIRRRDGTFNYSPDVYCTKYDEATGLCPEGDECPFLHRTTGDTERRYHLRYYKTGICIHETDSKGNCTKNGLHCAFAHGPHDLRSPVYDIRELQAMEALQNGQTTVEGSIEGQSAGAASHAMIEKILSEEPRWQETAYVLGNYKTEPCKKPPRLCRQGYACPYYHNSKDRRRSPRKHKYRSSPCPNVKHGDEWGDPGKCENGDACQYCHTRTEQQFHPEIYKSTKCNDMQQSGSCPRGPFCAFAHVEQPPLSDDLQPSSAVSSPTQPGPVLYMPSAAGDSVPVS

B1: ENSG00000070961:be:win_4601|3pUTR|ENSG00000070961|bound_else_gene|NA|bound_elsewhere_windowed (ssRNA)
RNA: GGGAGUUCUACAGUCCGACGAUCUCAGACUAUCAAACUACAAGAGAACCUUAGUCUUUUUUGUUUUUGUCUAAACAUGUUAGUUUAGUGAUGUCUUGGUGAACUGUGAGUGAACUGUAUUGAUUUUUCUAAUCUUUAGAGACCCAACAGAGGAUUGAGCAUCA
B2: ENSG00000157823:stop:overlap|stop_codon|ENSG00000157823|stop_codon|NA|stop_codon (ssRNA)
RNA: GGGAGUUCUACAGUCCGACGAUCUCCGCUUCUACCAGCGUUUCAAGAAAUUCAACAGCAGAUUGUUCGAGAGACUUUCCAUCUAGUCCUCAAGCGGGAUGACAACAUCUGUAACUUCUUGGAGGGUGGAAGUUUGAUUGGUGGCAACAGAGGAUUGAGCAUCA
B3: chr13:42321371:42321394:+|3pUTR|ENSG00000023516|msi1_unk|FALSE|overlapping (ssRNA)
RNA: GGGAGUUCUACAGUCCGACGAUCUUCUGUUUAUGGUGUAAUCAUUCUGAGGUGAGGCUUUUCUUAUUUCCUUUGCAUUUUGCUAGAGCUGUGCUGAGUUCAGCAUUUGCUUAUUUAACCACUACAUAAUGACAGACCAGUUAUCAACAGAGGAUUGAGCAUCA
B4: chr7:157269180:157269282:+|3pUTR|ENSG00000009335|unk|FALSE|unique (ssRNA)
RNA: GGGAGUUCUACAGUCCGACGAUCAUUUUAGGUUGUUUUAUGUUGAAUGUUCUAUAUCUUAUUAGUUAAUUUGUAUAUUUUAUUAGUAUUUUGGAAAUAGCAUAUCUGAGACUGAAGAGAAAUUGACAAUUCACUUAUUUGUGGCAACAGAGGAUUGAGCAUCA
B5: chr2:65312585:65312700:-|3pUTR|ENSG00000198369|unk|FALSE|unique (ssRNA)
RNA: GGGAGUUCUACAGUCCGACGAUCUGGACCAGGGCUAGAAUGGGGAUUUCAGGUUUCUAUGAGCCUCCCCAUUACCCCUAAAGUAGAACAUUUUUUAAAUUGUGUUGCCACCACUUCUAAAAAUUUAGCAAUAUUAGAAUAGGACAACAGAGGAUUGAGCAUCA
B6: chr17:29548703:29548809:+|3pUTR|ENSG00000160551|unk|FALSE|bound_elsewhere (ssRNA)
RNA: GGGAGUUCUACAGUCCGACGAUCAGCACUUGUGAGUGAAAAAUCAUGUAAUUAUCUGUAAAUAUGUAGCUAACAAAUUGACCUAGUUUCUGUAUUUUUUUGUUUUUGUACUAAAGUUUAUAGGUCUGUGCCAGCUAGAGAGAACAACAGAGGAUUGAGCAUCA
B7: chr1:68475836:68475940:-|3pUTR|ENSG00000024526|unk|total|mutant (ssRNA)
RNA: GGGAGUUCUACAGUCCGACGAUCAUGCCCAGGGCCUAACUUACACUAAUUAAAUCUGAAUUUUGGGGAUGUUGUACCGGGAUCCGUAUUUUUUUUAAUCCCGGUGAUUCCAAUAUUCAGCCAACUGUGAGAAUCAAUGGCCUACAACAGAGGAUUGAGCAUCA
B8: chr7:7573188:7573293:+|CDS|ENSG00000164654|unk|total|mutant (ssRNA)
RNA: GGGAGUUCUACAGUCCGACGAUCCCAUAUUUCCACGAUCGUGUUGCUUCCUUCUAUGAAGGUCAGGUUGCAAUAUGGGAUCUCCGAAAAUUUGAGAAGCCAGUUUUGACAUUGACUGAGCAACCAAAACCCUUAACAAAAGUACAACAGAGGAUUGAGCAUCA
B9: chr1:68475836:68475940:-|3pUTR|ENSG00000024526|unk|FALSE|unique (ssRNA)
RNA: B7 RNA with C76U, C77A, C83U, C84A, C100U, C101A
B10: chr19:34469546:34469571:+|3pUTR|ENSG00000126261|msi1_unk|FALSE|overlapping (ssRNA)
RNA: GGGAGUUCUACAGUCCGACGAUCGUUGCCUUUUUAAUGUAAAUACCCGUAGGUAUCAUUAAUAGUUUCAAAAUAUUGUGGUUUAGUAAAGUUGAUACCUGGUUAUAAAUAUUAUGCCUUUAUUUUUGGCUAGAAGAAGAAUUACAACAGAGGAUUGAGCAUCA
B11: chr15:67202635:67202736:-|3pUTR|ENSG00000103591|msi1|FALSE|unique (ssRNA)
RNA: GGGAGUUCUACAGUCCGACGAUCUGCCAAAAUUGCCCUUAUCAUGUUGGCUGCCUGACUUGUUUAUAGGGUCCCCUUAAUUUUAGUUUUUAGUAGGAGGUUAAGGAGAAAUCUUUUUUUUCCUCAGUAUAUUGUAAGAGAGUGCAACAGAGGAUUGAGCAUCA
B12: chr7:157269180:157269282:+|3pUTR|ENSG00000009335|unk|total|mutant (ssRNA)
RNA: B4 RNA with U28C, A29C, U62C, A63C, U83C, A84C, U97C, A98C
B13: chrX:135156539:135157311:-|three_prime_utr|ENSG00000169551|control|control|control (ssRNA)
RNA: GGGAGUUCUACAGUCCGACGAUCUUUAUUCUGUUUAUCUUUCCUUUUAUGAGCAGUAAAGGGGCUGGUUUAACUUAAAAGGUUAGCUUAGUAAGCCUAAAUAGUAUUUUAUAUAUGACUUUUCUGGCAAAUCUAAUUGAGACACAACAGAGGAUUGAGCAUCA
B14: chr8:23844609:23844711:-|3pUTR|ENSG00000159167|msi1|FALSE|unique (ssRNA)
RNA: GGGAGUUCUACAGUCCGACGAUCUUUAGGGGUGUUGACACACCAGUUUUGAGUGUACUGUGCCUGGUUUGAUUUUUUUAAAGUAGUUCCUAUUUUCUAUCCCCCUUAAAGAAAAUUGCAUGAAACUAGGCUUCUGUAAUCAAUCAACAGAGGAUUGAGCAUCA
B15: chr18:2804133:2804242:+|3pUTR|ENSG00000101596|unk|FALSE|unique (ssRNA)
RNA: GGGAGUUCUACAGUCCGACGAUCGGUUAAAGAGAAAUGACUUUUUAGGAACUAGACUUGAACGUAUAAUUAAUAUGUGGAACUAGUUUGCUUUUAUAAUUCAUUGUAUCAAGAAGGAGUCAUGUUUUAAAUCCAAGGCAUUGACAACAGAGGAUUGAGCAUCA

Where a chain is given by its changes, count along the chain named. Over roughly 5,800 sequences, “enrichment r” has its median near 0.68; the highest 2% begin near 11. Shown is part of a subset that was picked to be rich in the highest values.

The target in this experiment is T1, UNK ZnF1-6 (called full-length). Description: nsRBNS (natural sequence RNA bind-n-seq); RBNS binding buffer (assumed for nsRBNS): 25 mM Tris pH 7.5, 150 mM KCl, 3 mM MgCl2, 0.01% Triton X-100, 500 ug/ml BSA, 20 U/ml SUPERase-In, 4 C; UNK is unkempt and MSI1 is Musashi-1; names of the RNAs are library labels; protein concentration not given here; high values mean tight binding.
With B1, the binding signal is 2.66 enrichment R.
Molecule B2 gave a binding signal of 0.633 enrichment R.
Regarding B3, the binding signal is 0.605 enrichment R.
B4 showed a binding signal of 19.7 enrichment R.
With B5 the figure was 13.9 enrichment R.
On to B6, for which the binding signal amounted to 6.33 enrichment R.
Then B7, with 0.698 enrichment R; and B8, with 0.291 enrichment R; and B9, with 11.6 enrichment R.
B10 had a binding signal of 9.94 enrichment R.
Molecule B11 showed a binding signal of 15.9 enrichment R.
Molecule B12 had a binding signal of 0.843 enrichment R.
Then B13, with 1.68 enrichment R.
The molecule B14 gave a binding signal of 0.924 enrichment R.
The molecule B15 showed a binding signal of 0.789 enrichment R.

Values taken from publication PMC12136788.
